# Test results reported in PubChem BioAssay (NCATS).
# Results filed as inconclusive are left out. Entries that show only a call come without a potency. Activity calls are given as the source filed them. Calls come from the whole dose curve; as a rule, active = well fitted inhibition curve with a large enough effect; inconclusive = small, poorly fitted or top-dose-only effect; inactive = flat fitted curve, though single readings scatter.
# Experiment: P-glycoprotein substrates identified in KB-8-5-11 adenocarcinoma cell line, qHTS therapeutic library screen (AID 1346987); note: nearly all actives have a fitted effect of over 65% in size
# Conditions: KB-8-5-11 (P-gp overexpressing) viability, CellTiter-Glo, 72 h; series mostly up to 44.5 µM
# Method in brief: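 KB-8-5-11: colchicine-selected sub-line of KB-3-1 over-expressing P-gp; assay medium lacked colchicine. 72 h drug exposure at 37 degree C, CellTiter-Glo.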
row,SMILES,Potency
1,CC1=C2C3OC(=O)C(C)C3(O)CCC2(C)CCC1 (centres undefined),inactive
2,O=C(OC(C(F)(F)F)C(F)(F)F)N1CCN(Cc2cccc(Oc3ccccc3)c2)CC1,inactive
3,OC[C@H]1O[C@@H](OCCc2ccccc2)[C@H](O[C@@H]2OC[C@@H](O)[C@H](O)[C@H]2O)[C@@H](O)[C@@H]1O,inactive
4,CCC(C)C(=O)O[C@H]1[C@@H](O[C@H]2O[C@H](CO)[C@@H](O)[C@H](O)[C@H]2O)O[C@H](CO)[C@@H](O)[C@@H]1O (some centres undefined),inactive
5,CCC(C)C(=O)OC[C@H]1O[C@H](O[C@H]2O[C@H](CO)[C@@H](O)[C@H](O)[C@H]2O)[C@H](O)[C@@H](O)[C@@H]1O (some centres undefined),inactive
6,CCOC(=O)c1ccc(NC2CCCCC2)c(N)c1,inactive
7,CC1=C2C[C@@]3(C)C(CCC[C@@H]3C)C(O)C2(O)OC1=O (some centres undefined),inactive
8,C=C1C(O)CCC2(C)CC3(OC)OC(=O)C(C)=C3CC12 (centres undefined),inactive
9,CC1(C)CC[C@]2(C(=O)O[C@@H]3O[C@H](CO)[C@@H](O)[C@H](O)[C@H]3O)[C@H](O)C[C@]3(C)C(=CCC4[C@@]5(C)CC[C@H](O[C@@H]6OC[C@@H](O)[C@H](O)[C@H]6O)[C@@](C)(C(=O)O)C5CC[C@]43C)[C@@H]2C1 (some centres undefined),inactive
10,CC1(C)CCC[C@@]2(C)[C@H]1[C@H](O)C=C(CO)[C@]2(O)CO,inactive
11,C=CCC/C=C/C#CCCCCCCCC[C@H]1C(=O)O[C@H](C)[C@@H]1O,inactive
12,COc1cc([C@H]2OC[C@](O)(Cc3ccc(O[C@@H]4O[C@H](CO)[C@@H](O)[C@H](O)[C@H]4O)c(OC)c3)[C@@H]2CO)ccc1O,inactive
13,c1cc(-c2cc(C3CCNCC3)[nH]n2)ccn1,inactive
14,CC(=O)OCC(Cc1ccccc1)NC(=O)C(Cc1ccccc1)NC(=O)c1ccccc1 (centres undefined),inactive
15,Cc1onc(-c2ccccc2Cl)c1C(=O)N(C)c1ccc(Cl)cc1,inactive
16,O=C(/C=C/c1ccc(O)cc1)O[C@@H]1C[C@@](O)(C(=O)O)C[C@@H](O)[C@@H]1O,inactive
17,CC(=O)/C=C/[C@H]1[C@](C)(O)[C@@H](O)[C@H](O)C2C(C)(C)CCC[C@@]21C (some centres undefined),inactive
18,C=C(C(=O)O)[C@@H]1CC[C@H](C)[C@@H]2CC(=O)C(C)=C2C1,inactive
19,CC(C)[C@@](O)(c1ccc2cc(OC(F)F)c(OC(F)F)cc2c1)c1cn[nH]n1,inactive
20,COc1cc(C(C)=O)ccc1O[C@@H]1O[C@H](CO)[C@@H](O)[C@H](O)[C@H]1O,inactive

row,SMILES,Potency
1,COc1ccc(/C=C/C(=O)O[C@@H]2[C@@H](O)[C@@H](O)[C@H](O[C@H]3[C@@H]4C=CO[C@@H](O[C@@H]5O[C@H](CO)[C@@H](O)[C@H](O)[C@H]5O)[C@@H]4[C@@]4(CO)O[C@@H]34)O[C@H]2C)cc1,inactive
2,C[C@]1(O)CC[C@@H]2C(C(=O)O)=CO[C@@H](O[C@@H]3O[C@H](COC(=O)/C=C/c4ccc(O)c(O)c4)[C@@H](O)[C@H](O)[C@H]3O)[C@@H]21,inactive
3,CC(=O)O[C@@H]1[C@H](OC(C)=O)C[C@@]2(C)C(CC[C@@H](C)[C@]23Cc2c(O)cc4c(c2O3)CN([C@@H](CCC(=O)O)C(=O)O)C4=O)C1(C)C (some centres undefined),inactive
4,CCCCNc1nc(N)c2[nH]c(=O)n(Cc3ccc(OCCN(C)C)nc3)c2n1,inactive
5,CC1=C2C(=O)C=C(CO[C@@H]3O[C@H](CO)[C@@H](O)[C@H](O)[C@H]3O)[C@@H]2[C@H]2OC(=O)[C@H](C)[C@@H]2CC1,inactive
6,CC(C)(O)C1CC=C(C(=O)OC[C@H]2O[C@@H](OC(=O)C3=CCC(C(C)(C)O)CC3)[C@H](O)[C@@H](O)[C@@H]2O)CC1 (some centres undefined),inactive
7,COC(=O)C1=C[C@@H](O)[C@@H](O)[C@H](O[C@@H]2O[C@H](CO)[C@@H](O)[C@H](O)[C@H]2OC(=O)/C=C/c2ccccc2)C1,inactive
8,Cc1cn2cc(CC(=O)N3CCC4(CC3)CN(Cc3ccc(-n5nccn5)cc3Cl)C4)nc2s1,inactive
9,C=C1C(=O)O[C@@H]2C[C@]3(C)[C@@H](CCC(C)=O)[C@@H]3C[C@H]12,inactive
10,CC1=C2CC3C(CCC3(C)O)C(C)(O)CC2OC1=O (centres undefined),inactive
11,O=C(OCc1ccccc1O[C@@H]1O[C@H](CO)[C@@H](O)[C@H](O)[C@H]1O)C1(O)C=CCCC1O (some centres undefined),inactive
12,O=C(/C=C/c1ccc(O)cc1)OCC1OC(O)C(OC2OC(CO)C(O)C(O)C2O)C(O)C1O (centres undefined),inactive
13,CCOc1nc2c(N)ncnc2n1CC,inactive
14,C=C1C(O)CC2C(C(=O)O)=COC(OC3OC(CO)C(O)C(O)C3OC(=O)/C=C\c3ccc(O)cc3)C12 (centres undefined),inactive
15,C[C@@H]1[C@H]2[C@H](O[C@@H]3O[C@H](CO)[C@@H](O)[C@H](O)[C@H]3O)OC=C(C(=O)O)[C@H]2C[C@@H]1OC(=O)/C=C/c1ccc(O)cc1,inactive
16,CC1(C)C(=O)CCC2(C)C1C(O)C=C1COC(=O)C12O (centres undefined),inactive
17,O=C(/C=C/c1ccc(O)c(O)c1)O[C@@H]1[C@@H](O)[C@H](OC2CCCCC2O)O[C@H](CO)[C@H]1O (some centres undefined),inactive
18,CC(=O)OC(C)(C)/C=C/C(=O)[C@](C)(O)C1[C@H](O)C[C@@]2(C)[C@@H]3CC=C4[C@@H](C[C@H](O[C@@H]5O[C@H](CO)[C@@H](O)[C@H](O)[C@H]5O)C(=O)C4(C)C)[C@]3(C)C(=O)C[C@]12C (some centres undefined),inactive
19,CC(C)C1(O)C=C2C(=O)CC3C(C)(C(=O)O)CCCC3(C)C2CC1 (centres undefined),inactive
